In all, about 420,000 compounds went through this assay and about 50,000 (12%) were called active. Not shown: some 26% with an inconclusive outcome. Calls come from the whole dose curve; as a rule, active = well fitted inhibition curve with a large enough effect; inconclusive = small, poorly fitted or top-dose-only effect; inactive = flat fitted curve, though single readings scatter. Shown is part of a subset that was picked to be rich in actives.
Test: qHTS for Inhibitors of human tyrosyl-DNA phosphodiesterase 1 (TDP1): qHTS in cells in presence of CPT; note: nearly all actives have a fitted effect of over 55% in size
Conditions: chicken DT40 Tdp1-/-;hTDP1 cells + 20 nM CPT, ATP luminescence, 48 h; series mostly up to 46.2 µM; activity change, negative = growth inhibition: at the top concentration
Source text: Human tyrosyl-DNA phosphodiesterase 1 (TDP1) is a novel repair gene, and we propose to use it as a new target for anticancer drug development. TDP1 is not an essential protein, but under treatment with topoisomerase I poison (camptothecin: CPT), TDP1 works as a critical factor for cell survival. To directly identify novel TDP1 inhibitors active in a cellular environment, we have knocked-out the Tdp1 gene in chicken DT40 cells (Tdp1-/-) and generated a complemented counterpart cells that contains a stable transfection of the human TDP1 gene (Tdp1-/-;hTDP1 cells). For the primary screen, Tdp1-/-;hTDP1 cells will be exposed to small molecules in the presence or absence of CPT, and their growth kinetics will be evaluated after 48 hours by measuring ATP activity. […] The hit compounds will then be evaluated in the presence or absence of CPT using Tdp1-/- cells. […] In tertiary assays, biochemical gel-based assays will be used to assess whether the hit compounds specifically target TDP1. To this end, we have screened this cell line against the MLSMR in two primary screens. In one screen we add CPT and in the other we screen in the absence of CPT; this AID represents the screen where CPT was present. NIH Chemical Genomics Center [NCGC] NIH Molecular Libraries Probe Centers Network [MLPCN] MLPCN Grant: MH095538 Assay Submitter (PI): Yves Pommier, NCI
DT40-hTDP1 cells with 20 nM Camptothecin (add 20 microL of 1 mM CPT stock in 1 L of cell culture medium) were dispensed at 400 cells/5microL/well in tissue culture treated 1536-well white wall/solid bottom assay plates (Greiner Bio-One North America, NC, U.S.A.) using a Multidrop Combi 8 channel dispenser (Thermo Fisher, Waltham, MA, USA). 23 nL compounds and controls were transferred using the pin tool (Kalypsys, San Diego, CA, USA) to the assay plates. The assay plates were then incubated at 37 masculineC for a minimum 48 hr. Three microL of Cell Titer Glo solution was added to the plates and incubated at RT in dark for 30 min. Luminescence was read using ViewLux (Perkin Elmer) with 1 sec exposure slow speed, high gain and 2x binning.
% is set by controls: 0 for no effect and ±100 for the full control effect; potency is the fitted concentration of half-maximal effect.

SMILES | activity change, negative = growth inhibition | Potency
Cc1ccccc1N(C(=O)CNC(=O)c1cccs1)C(C(=O)NC1CCCC1)c1ccncc1 (stereo not given) | 0.575% (inactive) | 
O=C1c2ccccc2C(=O)N1CCOc1ccc(F)cc1 | 12.8% (inactive) | 
CN(CC(=O)NCCN1CCOCC1)S(=O)(=O)c1ccc(F)cc1 | -5.45% (inactive) | 
Cc1cc(S(=O)(=O)N2CCOCC2)ccc1OCC(=O)N1CCOCC1 | -7.17% (inactive) | 
O=C1C(Sc2cccc(F)c2)=C[C@@]2(O)CC[C@@H](O)[C@]1(Sc1cccc(F)c1)[C@H]2O |  | 16.4 µM (active)
CCOc1ccc(NC(=O)CN(C)C(=O)COc2cccc(CC)c2)cc1OCC | -24.3% (inactive) | 
CCOC(=O)c1cnc2[nH]c3ccccc3n2c1=O | 5.8% (inactive) | 
COc1ccccc1NC(=O)c1cc(N2C(=O)C3C4CCC(C4)C3C2=O)ccc1Cl (stereo not given) | 3.9% (inactive) | 
CCCCN1C(=O)c2ccc(C(=O)Nc3ccc(S(=O)(=O)N(C)C)cc3)cc2C1=O | -24.7% (inactive) | 
Cc1ccccc1N1CC(C(=O)Nc2ccc3c(c2)OCO3)CC1=O (stereo not given) | -10.8% (inactive) | 
CC(=O)N1Cc2cc(C(=O)NCc3cccc(F)c3)nc(-c3cccc(C4=CCCC4)c3)c2[C@H]1CCO |  | 18.4 µM (active)
CCN1CCN(c2cc(C)c3cc(NC(=O)c4cc(Cl)ccc4OC)ccc3n2)CC1 |  | 4.61 µM (active)
O=C(CSc1nnc(CNC(=O)c2ccc(F)cc2)o1)Nc1ccc2c(c1)OCO2 | -15.9% (inactive) | 
COc1cccc(-c2nc(CS(=O)(=O)CC(=O)N3CCN(c4cc(C)ccc4C)CC3)c(C)o2)c1 |  | 3.26 µM (active)
CC(OC(=O)c1ccc(Cl)cc1O)C(=O)NCCC1=CCCCC1 (stereo not given) | -9.5% (inactive) | 
COc1cc(C=O)ccc1Oc1nnnn1-c1ccccc1 | 13.2% (inactive) | 
O=C(COC(=O)c1n[nH]c2ccccc12)NCc1ccccc1 | -13.9% (inactive) | 
C=CCOc1ccccc1/C=N/NC(=O)Cc1ccccc1 | -0.93% (inactive) | 
COCCn1c(SCC(=O)Nc2nc(C)cs2)nnc1C(C)C | -14.4% (inactive) | 
Cc1ccc(S(=O)(=O)NCCC(=O)NNC(=O)C2COc3ccccc3O2)cc1 (stereo not given) | -4.14% (inactive) | 
CCCCC(=O)NC(c1ccc(OC)c(OC)c1)c1ccc2cccnc2c1O (stereo not given) |  | 1.3 µM (active)
O=C(CNC(=O)c1ccc(F)cc1)c1ccccc1 | 1.2% (inactive) | 

SMILES | activity change, negative = growth inhibition | Potency
CCOc1ccc(NC(=O)CN(C)C(=O)c2c(C)noc2C)cc1OCC | 1.04% (inactive) | 
O=C(N=C1SC2CS(=O)(=O)CC2N1Cc1ccccc1)c1ccccc1 (stereo not given) | -29.9% (inactive) | 
Cn1c(=O)c(Sc2ccc(Cl)cc2)c(O)c2ccccc21 | 5.09% (inactive) | 
COc1cc(C(=O)N/C(=C\c2cn(C)c3ccccc23)C(=O)N2CCOCC2)cc(OC)c1OC | 12.5% (inactive) | 
Oc1ccc(CN2CCN(c3ncccn3)CC2)cc1 | 0.51% (inactive) | 
O=C(COC(=O)c1cc(S(=O)(=O)N2CCCCC2)ccc1Cl)NCc1ccco1 | 7.52% (inactive) | 
COc1ccc(S(=O)(=O)NCC(=O)NC2CC2)cc1OC | 6.46% (inactive) | 
Cc1cs/c(=N\N=C\c2ccc(O)cc2)n1Cc1ccco1 | -14.2% (inactive) | 
Cc1c(Cc2ccccc2)c(=O)oc2cc(OCC(N)=O)ccc12 | -3.22% (inactive) | 
CNC(=S)N1CCN(c2ccccn2)CC1 | -0.34% (inactive) | 
O=C(Nc1ccccc1C(=O)O)c1ccc(N2C(=O)C3CC=CCC3C2=O)cc1 (stereo not given) | 6.38% (inactive) | 
COc1ccc(OC)c(-c2csc(-c3cccs3)n2)c1 | -17.7% (inactive) | 
Cc1ccnc(NS(=O)(=O)c2ccc(NC(=O)c3ccc(S(=O)(=O)N4CCOCC4)cc3)cc2)n1 | -0.712% (inactive) | 
COc1cc(=O)n2c(c1C(=O)N(C)Cc1nonc1C)CCN(C(=O)c1ccc(C)cc1C)CC2 | 14.1% (inactive) | 
CCCCC(c1nnnn1CS(=O)(=O)c1ccc(C)cc1)N1CCC(C(N)=O)CC1 (stereo not given) | -8.84% (inactive) | 
Oc1ccc(-c2nnc(Nc3ccccc3)c3ccccc23)cc1 | -4.05% (inactive) | 
COc1ccc(C2/C(=C(/O)c3ccc4c(c3)CC(C)O4)C(=O)C(=O)N2Cc2ccncc2)cc1 (stereo not given) | 29.7% (inactive) | 
CCN(CCN(C)C)C(=O)c1ccc2nc(C)c(N(C)C(=O)CCc3ccccc3)n2c1 | 13.7% (inactive) | 
CCC(=O)Nc1nc(OC)cc(OC)n1 | -1.67% (inactive) | 
CC1CCCCN1Cc1c(O)ccc2c(=O)c(-c3cccc(Cl)c3)c(C(F)(F)F)oc12 (stereo not given) | -14.3% (inactive) | 
COc1ccc(C(=O)Nc2c(Cl)cc(Cl)cc2C(=O)N2CCC(C)CC2)cc1 | -13.5% (inactive) | 
Cc1cc(NC(C)C)n2c(nc3ccccc32)c1C#N | 2.8% (inactive) | 

SMILES | activity change, negative = growth inhibition | Potency
Cc1cc(C)cc(OCC(=O)NC(C)c2ccccc2)c1 (stereo not given) | -1.12% (inactive) | 
O=C1C=C(c2ccnc3cc(Cl)ccc23)C[C@@H](c2ccc3c(c2)OCO3)C1 |  | 5.8 µM (active)
COc1ccc(NC(=O)C2CCC(CNC(=O)[C@@H]3Cc4ccccc4CN3)CC2)cc1 (stereo not given in full) | -7.72% (inactive) | 
N#Cc1cccc(NC(=O)COC(=O)c2ccccc2C(=O)c2ccc(Cl)c([N+](=O)[O-])c2)c1 |  | 20.6 µM (active)
O=c1c(-c2ccccc2)coc2c(CN3CCOCC3)c(O)ccc12 | -10.7% (inactive) | 
C=CCn1cc(Cl)cc(C(=O)Nc2ccccc2)c1=O | 17.1% (inactive) | 
CCCCc1c(-c2ccc(Cl)cc2)ncn1CCc1ccccc1OC |  | 4.61 µM (active)
COc1ccc(CN2CCc3nc(Nc4ccccc4)ncc3C2)c(OC)c1OC |  | 16.4 µM (active)
CCOc1ccc(C2C(C(=O)Nc3ccc(Cl)cc3)=C(C)Nc3nc(C(F)(F)F)nn32)cc1 (stereo not given) |  | 13 µM (active)
O=C1CC(c2ccccc2)C(=O)N2C(=O)CC(c3ccccc3)C(=O)N12 (stereo not given) | 22.6% (inactive) | 
CC[C@]12c3[nH]c4cc(CCC(=O)N(C)C)ccc4c3CCN1C(=O)[C@@H](CC(=O)NCCCn1ccnc1)C[C@@H]2C(=O)N1CCN(C(=O)C2CC2)CC1 | 9.71% (inactive) | 
CCc1ccc(OCC(=O)OC(C)C(=O)NC2CC2)cc1 (stereo not given) | 3.39% (inactive) | 
COc1ccccc1N1CCN(C(=O)c2cc(=O)c3cc(C)ccc3o2)CC1 |  | 14.6 µM (active)
Cc1onc(NC(=O)c2ccc([N+](=O)[O-])o2)c1Br | -19.5% (inactive) | 
CN(C(=O)c1cccc(NC(=O)Cc2ccc(NC(=O)C3CCCN(C(=O)C4CC4)C3)cc2)c1)C1CC1 (stereo not given) | -11.9% (inactive) | 
O=C1NC[C@@H](c2ccccc2)OC(=O)[C@H](Cc2ccc(F)cc2)CC/C=C/C[C@H]1CC(=O)N(CCO)Cc1ccccc1 |  | 16.4 µM (active)
COc1ccccc1NC(=O)COC(=O)c1ccccc1SCC(=O)N1CCCC1 | -18.2% (inactive) | 
Cc1cccc(Nc2cc(C)nc(-n3nc(C)cc3C)n2)c1 |  | 3.26 µM (active)
COc1ccc(C2CC(c3cccs3)Nc3nnnn32)cc1 (stereo not given) | 18.1% (inactive) | 
CC(C)C(=O)Nc1nnc(Sc2ccc(N(C)C)cc2)s1 | -0.75% (inactive) | 
COc1ccc2nc(NC(=O)[C@@H]3CCCN3C(=O)c3cccs3)sc2c1 | 3.56% (inactive) | 

From PubChem BioAssay AID686979 (National Center for Advancing Translational Sciences (NCATS), 2013)
